Among all 310,000 compounds or so, about 14,000 (4.5%) showed an effect of 50% or more. Effects have a minus sign here. Shown is part of a subset that was picked to be rich in strong results.
The molecules below were run against human ether-à-go-go-related gene (hERG) potassium channel (human, UniProt Q12809) (assay: primary screen, population patch clamp on CHO cells stably expressing hERG; higher = less effect of the substance).
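Further: peak tail current of the secondary pulse compared with the same well before compound.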

human ether-à-go-go-related gene (hERG) potassium channel, sequence (Q12809 whole entry, looked up): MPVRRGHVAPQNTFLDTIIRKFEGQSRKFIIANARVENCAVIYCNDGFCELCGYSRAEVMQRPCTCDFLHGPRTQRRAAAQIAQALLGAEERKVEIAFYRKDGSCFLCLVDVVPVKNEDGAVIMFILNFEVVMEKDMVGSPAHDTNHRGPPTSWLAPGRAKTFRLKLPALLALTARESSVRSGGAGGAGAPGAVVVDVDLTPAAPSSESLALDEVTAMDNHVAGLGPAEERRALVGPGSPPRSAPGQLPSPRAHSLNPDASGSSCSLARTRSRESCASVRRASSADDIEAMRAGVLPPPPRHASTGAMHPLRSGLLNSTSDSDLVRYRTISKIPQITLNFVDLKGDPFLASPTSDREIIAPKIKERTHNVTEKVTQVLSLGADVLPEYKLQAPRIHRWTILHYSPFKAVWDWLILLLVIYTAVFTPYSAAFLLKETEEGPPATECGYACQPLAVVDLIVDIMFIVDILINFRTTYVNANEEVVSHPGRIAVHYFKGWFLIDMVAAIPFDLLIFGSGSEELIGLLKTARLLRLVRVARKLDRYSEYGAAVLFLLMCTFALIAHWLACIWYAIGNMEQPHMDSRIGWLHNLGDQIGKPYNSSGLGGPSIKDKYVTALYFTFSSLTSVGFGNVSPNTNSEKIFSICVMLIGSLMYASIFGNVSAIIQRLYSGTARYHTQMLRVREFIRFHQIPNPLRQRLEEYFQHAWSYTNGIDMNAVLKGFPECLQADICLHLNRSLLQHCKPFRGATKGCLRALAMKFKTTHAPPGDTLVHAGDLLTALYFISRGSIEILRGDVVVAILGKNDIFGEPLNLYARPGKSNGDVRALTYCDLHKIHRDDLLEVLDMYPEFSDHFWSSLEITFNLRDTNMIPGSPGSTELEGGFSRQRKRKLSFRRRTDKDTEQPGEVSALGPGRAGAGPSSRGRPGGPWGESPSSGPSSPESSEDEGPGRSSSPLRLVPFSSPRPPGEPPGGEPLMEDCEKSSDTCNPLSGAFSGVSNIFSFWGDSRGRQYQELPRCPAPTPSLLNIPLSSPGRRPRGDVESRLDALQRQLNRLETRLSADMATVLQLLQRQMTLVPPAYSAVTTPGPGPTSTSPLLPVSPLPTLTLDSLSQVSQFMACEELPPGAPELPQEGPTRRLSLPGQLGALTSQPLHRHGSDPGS

| Compound | hERG current change (%, negative = inhibition) at 10uM [%] |
| --- | --- |
| Cc1ccc(NC(=O)/C(=C/c2cccc(Br)c2)NC(=O)c2ccco2)cc1 | -28.1 |
| c1ccc(CCc2nn3c(-c4ccncc4)nnc3s2)cc1 | -53.9 |
| Cc1ccc(N2OC3C(=O)NC(=O)C3C2c2ccco2)cc1 (centres unmarked) | 7.89 |
| Cc1ccc(-n2ncc3c2CC(C)(C)CC3NC(=O)CCc2cccnc2)cc1 (centres unmarked) | -63.9 |
| CC(=O)c1ccc(Nc2ccc(-c3ccccc3C)nn2)cc1 | -17.5 |
| COc1ccc(C(=O)NCC(=O)OCC(=O)c2ccc(Cl)cc2)cc1OC | -58.6 |
| Cc1ccc(NC(=O)c2ccccc2Br)cc1S(=O)(=O)N(C)C | -1.84 |
| Cc1cccc(-c2cccc(NC(=O)C3CCCN(C(=O)c4ocnc4C)C3)c2)c1 (centres unmarked) | -53 |
| COc1ccc2c(c1OC)C(=O)OC2C1c2c(cc3c(c2OC)OCO3)CCN1C.Cl.O (centres unmarked) | -13.7 |
| COc1ccccc1C(c1nnnn1Cc1ccccc1)N1CCN(C2CCCC2)CC1.Cl (centres unmarked) | -35.5 |
| COc1ccc(OC)c(NC(=O)CSc2nnc(Cc3cccn3C)n2-c2ccc(F)cc2)c1 | -10.4 |
| COC(=O)c1ccc2c(c1)C(=O)/C(=C/c1ccc(O)cc1)O2 | 18.2 |
| Cc1[nH]c(C)c(S(=O)(=O)N(C)Cc2ccccc2)c1C(=O)N1CCCC1 | 15.2 |
| Cn1c(SCC(=O)NC2CCCC2)nnc1-c1ccncc1 | 33.9 |
| CC(=Nc1ccccc1N)c1c(O)n(C)c(=O)n(C)c1=O | 21 |
| COc1ccc(CN2CCNC(=O)C2CC(=O)NC2CCCCCCC2)cc1C (centres unmarked) | 15.8 |
| Cl.O=C(c1ccc(F)cc1)C(CCCCCC(CN1CCOCC1)C(=O)c1ccc(F)cc1)CN1CCOCC1 (centres unmarked) | -86.8 |
| O=C(CSc1nc(=O)n(CCCN2CCOCC2)c2c1CCCC2)Nc1ccc(F)cc1 | -43.7 |
| O=C(O)c1ccc2c(=O)n3c(nc2c1)/C(=C/c1ccccc1Br)CC3 | 4.66 |
| COc1ccc2cc(CN(Cc3cccnc3)Cc3nnnn3Cc3ccccc3)c(=O)[nH]c2c1 | -74.4 |
| CCCCN1C=CC(=C2C(=O)c3ccccc3C2=O)C=C1 | -1.69 |
| Cc1ccc(C)c2c1cc(C)c1nnc(SCC(=O)Nc3nc4c(s3)CCCC4)n12 | 1.01 |

| Compound | hERG current change (%, negative = inhibition) at 10uM [%] |
| --- | --- |
| COc1ccc(OCC(O)CNC(=O)c2ccccc2)cc1 (centres unmarked) | 9.92 |
| CC(=O)N1CCN(c2ccc(C(N)=O)cc2[N+](=O)[O-])CC1 | 8.73 |
| CC(=O)Nc1ccc(-c2csc(Nc3ccc(S(N)(=O)=O)cc3)n2)cc1 | -1.99 |
| COc1ccc(OC)c(/C=C/C(=O)N(C)CC(=O)Nc2ccc(C)cc2)c1 | -18.3 |
| COc1cccc(N2C(=O)/C(=C/c3ccc(C)o3)C(=O)NC2=S)c1 | 15 |
| N/C(=N\OC(=O)c1ccc2ccccc2c1)c1ccccn1 | 28.3 |
| Cc1nn2cnc3sc4c(c3c2nc1=O)CCCC4 | -3.17 |
| Cc1c(Cl)cnc(NC(=O)COC(=O)Cc2coc3ccc4ccccc4c23)c1Cl | -7.96 |
| CC(Sc1nnc(CNc2cccc3ccccc23)n1-c1ccccc1)C(=O)N/N=C/c1ccco1 (centres unmarked) | -10.2 |
| CCn1c(=O)cc(SCC(=O)N2CCN(C)CC2)c2ccccc21 | 6.22 |
| N#C/C(=C\c1ccc(N2CCCC2)c([N+](=O)[O-])c1)c1nc2ccccc2[nH]1 | -35.5 |
| COc1ccc(CNS(=O)(=O)c2ccc(S(=O)(=O)NC3CC3)cc2)cc1 | 17.9 |
| O=C(c1cn(-c2ccccc2)nc1-c1ccc(F)cc1)N1CCCCC1 | -10.6 |
| CCCN1Cc2cccc(C(=O)N3CCN(c4ccccc4)CC3)c2C1=O | 6.02 |
| Cc1cccc(C(=O)N2CCN(c3ncnc4c3cnn4-c3ccccc3)CC2)c1 | -19.4 |
| COc1ccccc1Cn1c(=O)c2ccccc2n2c(SCC(=O)N3CCCCC3)nnc12 | 15.2 |
| OCCC1CN(Cc2ccc3ncccc3c2)CCN1Cc1ccccc1 (centres unmarked) | -14.8 |
| O=C(COC(=O)CCc1c[nH]c2ccccc12)Nc1ccccc1C(F)(F)F | -5.09 |
| O=C(Nc1nnc(-c2ccncc2)s1)Nc1ccccc1F | 14.2 |
| CCOC(=O)CSc1nnc(Cc2ccccc2)n1-c1ccc(C)cc1 | -37.4 |
| O=C1Cc2ccccc2C(=O)N1Cc1cccc(Cl)c1 | 11.5 |
| O=C(Cn1c(=O)n(Cc2ccco2)c(=O)c2c3c(sc21)CCCCC3)Nc1ccccc1 | 6.54 |

| Compound | hERG current change (%, negative = inhibition) at 10uM [%] |
| --- | --- |
| CCCCN(C)Cc1c(C(=O)N2CCc3ccccc3C2)nc2ccc(Cl)cn12 | -50.1 |
| S=C(Nc1ccccc1)NC1CCN(Cc2ccccc2)CC1 | -39.6 |
| Cc1ccc2[nH]c3c(=O)n(CC(=O)NCCCN(C)Cc4ccccc4)ncc3c2c1 | -31.6 |
| Cc1nc(N=C(N)N)nc2c(C)cccc12 | 25.2 |
| CCN1CCN(c2ccc(S(=O)(=O)N3CCCCC3)cc2NC(=O)COc2ccccc2)CC1 | -66.6 |
| CC(C)CCN1C(Nc2ccccc2)=NC[C@@H]1Cc1ccccc1 | -47.9 |
| CC(C)CCN1CCN(Cc2cccn2-c2cccnc2)CC1CCO (centres unmarked) | -32.5 |
| CSc1ncc(CN2CCN(C3CCCCC3)C(CCO)C2)cn1 (centres unmarked) | -16.9 |
| O=c1nc2ccccc2c2n1CC(CN1CCN(c3cccc(Cl)c3)CC1)N2 (centres unmarked) | -63.3 |
| O=c1c2ccccc2nc(SCc2ccncc2)n1CC1CCCO1 (centres unmarked) | -54 |
| Cc1ccc(C2C(=O)N(C3CCCC3)CC(=O)N2C2CCCCC2)cc1 (centres unmarked) | -25.4 |
| Cc1cc(SCC(=O)NCCC2=CCCCC2)nc2ccccc12 | -10.9 |
| CCCn1c2ccccc2c2cnn(CC(=O)NC(C)CC)c(=O)c21 (centres unmarked) | 7.84 |
| CN(CCc1ccccn1)C(=O)c1ccc(OC2CCN(CCc3ccccc3)CC2)cc1 | -58.5 |
| Cc1cccc(C2c3[nH]c4ccccc4c3CCN2C(=O)c2ocnc2C)n1 (centres unmarked) | -10.5 |
| COc1ccc(-n2c3c(cc(C(=O)NNc4ccccc4C)c2=O)C(=O)CC(C)(C)C3)cc1 | 17.7 |
| COCCn1nnnc1CN(CCc1ccccc1)Cc1cc2ccc(C)cc2[nH]c1=O | -57.2 |
| Cc1ccccc1C(=O)N=c1sccn1C | 24.7 |
| O=C(NCC(c1ccco1)N1CCc2ccccc2C1)c1ccc([N+](=O)[O-])cc1 (centres unmarked) | -58.1 |
| COc1ccccc1CCNC(=O)c1ccc2nc[nH]c2c1 | 3.97 |
| CC(C)c1ccc(Nc2nc(Cl)nc(Cl)n2)cc1 | 19.1 |
| CC(=O)NCC(=O)N1CCCC(C(=O)c2ccc(Oc3ccccc3)cc2)C1 (centres unmarked) | -23.2 |

| Compound | hERG current change (%, negative = inhibition) at 10uM [%] |
| --- | --- |
| NS(=O)(=O)c1ccc(NC(=O)COC(=O)CCC2CCCCC2)cc1 | -5.65 |
| Cc1cccc(C(=O)N2CCCC(N3CCN(c4cccc(Cl)c4)CC3)C2)n1 (centres unmarked) | -17.5 |
| O=C1NCC(COc2cccc3ccccc23)O1 (centres unmarked) | 13.3 |
| CN1CCN(C(c2cccnc2)c2ccc3cccnc3c2O)CC1 (centres unmarked) | -4.29 |
| COc1ccccc1N1CCN(c2ncnc3sc(C)c(-c4ccccc4)c23)CC1 | 14.2 |
| O=C(Nc1ccnn1C1CCN(C(=O)c2ccc(Cl)cc2)CC1)C1CC1 | -24.2 |
| COc1ccc(NC(=O)c2cc3c(s2)CCC(C)C3)cc1S(=O)(=O)N1CCOCC1 (centres unmarked) | -19.1 |
| Cc1c(C(=O)NCc2cccnc2)sc2nc(-c3ccc(F)cc3)cn12 | -40.4 |
| O=[N+]([O-])c1ccc(N2CCCCCC2)c([N+](=O)[O-])c1 | 3.24 |
| COc1ccc2nc(N3CCOCC3)cc(C)c2c1 | -0.452 |
| CCc1c(C)nc2ncnn2c1Nc1ccc(C#N)c(Cl)c1 | -50.6 |
| Cc1nonc1NC(=O)OC1CCCCC1 | 1.97 |
| CC(C)(C)C(=O)Cn1ncc(N2CCOCC2)c(Cl)c1=O | -71.9 |
| O=C1C=C(c2cccc(CO)c2)C[C@@H](c2ccc(Cl)cc2)C1 | -54.5 |
| COc1ccc(CC2(CO)CCN(C/C=C/c3ccccc3OC)CC2)cc1 | -72.8 |
| N#Cc1ccccc1CSc1nc2ccsc2c(=O)n1Cc1ccccn1 | -10.9 |
| Cc1csc(NC(=O)CSc2nnc(Cc3cccn3C)n2CCc2ccccc2)n1 | -4.35 |
| CN(C/C(O)=C(\C#N)c1ccccc1)C1CCCCC1 | -0.409 |
| C=CCSc1nnc(-c2sc(-c3ccccc3)nc2C)n1C | -33.6 |
| CCC(=O)NCCc1nc2cc(NC(=O)c3ccc(F)cc3)ccc2n1C | 1.29 |
